A340 absorber – absorbance at 340 nm. AID 708. compound absorbance at 340 nm, fold over control. 65,000 tested, under 10 active. fold change at 10 µM;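 active = at 10 µM dose, initial 340 nm absorbance at least 2 fold that of control wells; inactive = change under 2 fold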;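 also: initial absorbance extrapolated from kinetic A340 decline of NADH oxidation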
Spn DPM-DC inh – inhibitors of Streptococcus pneumoniae diphosphomevalonate decarboxylase. purified DPM-DC, PK/LDH coupled NADH fluorescence. calls only at 10 µM. 65,000 tested, 0.49% active;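 active = the 320 compounds with the highest percent inhibition in the single-dose primary screen, excluding strongly autofluorescent ones, cut at about 32% in these data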;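 also: kinetic rate of NADH fluorescence loss reporting ADP formed by the decarboxylase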
NADH coupling – inhibitors of enzymes used to reach an NAD/NADH endpoint; 65,000 tested, 0.02% active; IC50, µM (top dose mostly 10 µM), for inactives: top-dose inhibition; coupled PK/LDH NADH assays, four targets;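 active = single-dose screening hits from any of four coupled enzyme assays that gave an IC50 when retested across doses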;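 also: the DPM-DC format reads NADH fluorescence rather than 340 nm absorbance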
PMK inhibit – S. pneumoniae PMK inhibition; purified PMK, PK/LDH-coupled NADH absorbance 340 nm; inhibition, % at 10 µM; 65,000 tested, 0.49% active; AID 539;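 active = top-ranked compounds by inhibition in the single 10 µM screen, taking a fixed number of the strongest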;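 also: 0% = full reaction with DMSO carrier and 100% = background rate without enzyme reaction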
Spn MK inh – inhibitors of Streptococcus pneumoniae mevalonate kinase | purified MK, PK/LDH-coupled NADH absorbance 340 nm | inhibition, % at 10 µM | 65,000 tested, 0.48% active;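 active = ranked among the strongest by inhibition in the single 10 µM screen, a fixed top-ranked set picked for dose follow-up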
Fluor 339 460 – intrinsic fluorescence of library compounds, ex339/em460 – biochemical, MLSMR library, data from DPM-DC assay, artefact control, profiling panel; compound autofluorescence, ex339/em460 nm, NADH buffer; stronger effect = higher value; 1 = no-compound wells, NADH background; fluorescence fold increase at 10 µM; 65,000 tested, 5.5% active;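 active = at 10 µM, mean starting fluorescence two-fold or more over control wells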;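 also: signal is the first read of a kinetic run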
An asterisk follows results filed as active. Sampled rows, rich in hits. Any-hit rate of the full collection: about 6.8%.

`O=C(c1cnn2c(C(F)F)cc(-c3ccccc3)nc12)N1CCOCC1` gave A340 absorber 1.1, NADH coupling 10%, PMK inhibit 13, Spn MK inh 7 and Fluor 339 460 3.7*.
Screening COc1cccc(CNC(=O)Cn2cccc2)c1 returned A340 absorber 0.98, Spn DPM-DC inh inactive, NADH coupling 4%, PMK inhibit 7, Spn MK inh 6 and Fluor 339 460 1.
Screening O=c1[nH]c2cc3c(cc2cc1CN(CCCO)Cc1nnnn1Cc1ccc(F)cc1)OCO3 returned A340 absorber 1.2, Spn DPM-DC inh active, NADH coupling 17%, PMK inhibit 9, Spn MK inh 7 and Fluor 339 460 3.1*.
COc1cc(C(=O)Nc2cccc(-c3nncn3C)c2)cc(OC)c1OC was read as A340 absorber 1, Spn DPM-DC inh inactive, NADH coupling 2%, PMK inhibit 6, Spn MK inh 6 and Fluor 339 460 1.
`COC(=O)c1oc2ccc(Br)cc2c1NC(=O)c1ccccc1` gave A340 absorber 1.1, Spn DPM-DC inh inactive, NADH coupling 12%, PMK inhibit 10, Spn MK inh 5 and Fluor 339 460 3.2*.
Screening COc1cc(CN2CCN(C(=O)CC(C)C)CC2)cc(OC)c1OC returned A340 absorber 1, Spn DPM-DC inh inactive, NADH coupling 21%, PMK inhibit 12, Spn MK inh 52* and Fluor 339 460 1.1.
`N#Cc1c(NCCO)nc(NCc2ccccc2)c2c1CCN(Cc1ccccc1)C2` gave A340 absorber 1, Spn DPM-DC inh active, NADH coupling 19%, PMK inhibit 18, Spn MK inh 3 and Fluor 339 460 2.2*.
Screening COc1cc(CO)cc(Br)c1OCc1cccnc1 returned A340 absorber 1, Spn DPM-DC inh inactive, NADH coupling 9%, PMK inhibit 15, Spn MK inh 12 and Fluor 339 460 1.1.
Screening CCCN(CCC)CCCNC(=O)c1cn(CCOC)c(=O)c2c1c1ccccc1n2C returned A340 absorber 1.1, Spn DPM-DC inh inactive, NADH coupling 15%, PMK inhibit 14, Spn MK inh 8 and Fluor 339 460 3.5*.
O=C(NC1CCCC1)c1ccc2nc(-c3ccco3)c(-c3ccco3)nc2c1 was read as A340 absorber 1, Spn DPM-DC inh inactive, NADH coupling 17%, PMK inhibit 19, Spn MK inh 20 and Fluor 339 460 2.9*.
`CCOc1cc(C2NC(=O)NC(C)=C2C(=O)OCc2ccccc2)ccc1O` (stereo not drawn) gave A340 absorber 1, Spn DPM-DC inh inactive, NADH coupling 3%, PMK inhibit 9, Spn MK inh 0 and Fluor 339 460 1.1.
`O=c1[nH]c(Nc2ccccc2)cc2ccccc12` gave A340 absorber 1, NADH coupling 8%, PMK inhibit 10, Spn MK inh 2 and Fluor 339 460 3.4*.
`CCOc1ccc(CC(=O)C2C(=O)CCCC2=O)cc1OCC` gave A340 absorber 1, Spn DPM-DC inh inactive, NADH coupling 8%, PMK inhibit 19, Spn MK inh 6 and Fluor 339 460 1.1.
O=S(=O)(c1ccc(Cl)c(C(F)(F)F)c1)N1CCN(CC(O)COCC2CCCO2)CC1 (stereo not drawn) was read as A340 absorber 1, Spn DPM-DC inh inactive, NADH coupling 10%, PMK inhibit 12, Spn MK inh 18 and Fluor 339 460 1.1.
`Cc1ccc2cc(C)c(N3CCN(c4ccccn4)CC3)nc2c1` gave A340 absorber 1.1, Spn DPM-DC inh inactive, NADH coupling 4%, PMK inhibit 0, Spn MK inh 0 and Fluor 339 460 1.5.
For COC(=O)c1cc(Br)c(=O)n(Cc2ccc3c(c2)OCO3)c1 the results were A340 absorber 1, Spn DPM-DC inh inactive, NADH coupling 2%, PMK inhibit 5, Spn MK inh 0 and Fluor 339 460 1.1.
`CC1=C(C(=O)OCC2CCCO2)C(c2ccncc2)C2=C(CC(C)(C)CC2=O)N1` (stereo not drawn) gave A340 absorber 1.1, NADH coupling 1%, PMK inhibit 0, Spn MK inh 2 and Fluor 339 460 2.1*.
`N#Cc1nc(-c2cccs2)oc1NCCCN1CCOCC1` gave A340 absorber 1.1, NADH coupling 5%, PMK inhibit 0, Spn MK inh 9 and Fluor 339 460 2.3*.
For CCOC(=O)Cn1c(=O)oc2cc(S(=O)(=O)Nc3ccc(N(CC)CC)cc3C)ccc21 the results were A340 absorber 1, Spn DPM-DC inh inactive, NADH coupling 7%, PMK inhibit 12, Spn MK inh 6 and Fluor 339 460 1.1.
c1ccc(C(c2nnnn2C2CCCCC2)N2CCc3ccccc3C2)nc1 (stereo not drawn) was read as A340 absorber 1, Spn DPM-DC inh inactive, NADH coupling 11%, PMK inhibit 13, Spn MK inh 4 and Fluor 339 460 4*.
Screening Cc1ccc2c(c1)-c1c(cnn1CC(=O)Nc1ccccc1N1CCN(C)CC1)CO2 returned A340 absorber 1, Spn DPM-DC inh inactive, NADH coupling 1%, PMK inhibit 1, Spn MK inh 1 and Fluor 339 460 1.
`Cc1sc2nc(CN(Cc3cccs3)C(=O)C3CC3)[nH]c(=O)c2c1C` gave A340 absorber 1.1, Spn DPM-DC inh inactive, NADH coupling 1%, PMK inhibit 2, Spn MK inh 2 and Fluor 339 460 1.1.
Screening CCc1ccc(OCC(=O)Nc2ccc(-c3nc4ccccc4o3)c(O)c2)cc1 returned A340 absorber 1.1, NADH coupling 9%, PMK inhibit 7, Spn MK inh 11 and Fluor 339 460 2.2*.
`O=c1c2ccccc2nc2n1CCCCC2` gave A340 absorber 1, Spn DPM-DC inh inactive, NADH coupling 5%, PMK inhibit 8, Spn MK inh 7 and Fluor 339 460 1.
CC(C)COc1ccc(-c2nnc(-c3ccncc3)o2)cc1 was read as A340 absorber 1.1, Spn DPM-DC inh inactive, NADH coupling 16%, PMK inhibit 18, Spn MK inh 10 and Fluor 339 460 2.4*.
`COc1ccc(C(=O)Nc2cccc(C)c2)cc1` gave A340 absorber 1.1, Spn DPM-DC inh inactive, NADH coupling 0%, PMK inhibit 0, Spn MK inh 0 and Fluor 339 460 1.1.
Screening COC(=O)COc1ccc2occ(C(C)=O)c2c1 returned A340 absorber 1.1, Spn DPM-DC inh inactive, NADH coupling 4%, PMK inhibit 9, Spn MK inh 4 and Fluor 339 460 1.1.
For COc1ccc2[nH]c(=O)c(CN(C(=O)NC3CCCCC3)C3CCCC3)cc2c1 the results were A340 absorber 1, Spn DPM-DC inh inactive, NADH coupling 10%, PMK inhibit 10, Spn MK inh 9 and Fluor 339 460 2.5*.
